14 compounds from PubChem BioAssay can be followed below.

For assay [1], the system named is TRPC4 beta (transient receptor potential cation channel C4), mouse. The assay can be described thus: activators of mouse TRPC4 channel, confirmation, cell-based, Fluo4 calcium, HEK293 TRPC4beta/mu-opioid, duplicates, 10 µM (AID 2426). The note with it: Fluo4 calcium fluorescence, at 10 µM; hits give high values.
The subject of assay [2] is transient receptor potential cation channel C4 beta (TRPC4), mouse. The assay can be described thus: activators of mouse TRPC4 channel, confirmation, cell-based, second round, Fluo4, HEK293 TRPC4beta/mu-opioid, 1 µM (AID 2461;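 active = primary screen active and over 50% activation in each of two duplicate runs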). The note with it: Fluo4 calcium fluorescence, at 1 µM; hits give high values.
Assay [3] concerns TRPC4 (transient receptor potential cation channel C4 beta), mouse. The assay can be described thus: positive allosteric modulators of mouse TRPC4, confirmation, cell-based, second round, Fluo-4, HEK293 TRPC4beta/mu-opioid, 1 µM (AID 2554;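 active = primary screen hit whose fluorescence ratio, in both repeats, exceeds the weak agonist control mean by 3 SD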). The note with it: DAMGO EC20, Fluo-4 calcium flux, at 1 µM; hits give high values.
Assay [4] concerns TRPC4 beta (transient receptor potential cation channel C4), mouse. The assay can be described thus: positive allosteric modulators of mouse TRPC4, confirmation, cell-based, Fluo-4, HEK293 TRPC4beta/mu-opioid (AID 2555;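 active = primary screen hit whose calcium fluorescence ratio, in both repeats, exceeds the weak agonist control mean by 3 SD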). The note with it: DAMGO EC20, Fluo-4 calcium flux, at 10 µM; hits give high values. In general terms: Calcium flux is commonly read through the fluorescence of an indicator in the cells.

The target in assay [5] is Short transient receptor potential channel 4 (Mus musculus) (UniProt Q9QUQ5). The assay can be described thus: inhibitors of mouse TRPC4 channel, confirmation, cell-based, Fluo4, HEK293 TRPC4beta/mu-opioid (AID 2636;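 active = calcium signal cut by more than 3 SD below the full-agonist control yet still positive, in both repeats and the earlier primary screen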). The note with it: DAMGO, Fluo4 calcium flux, at 10 µM; hits give high values.
Assay [6] has the same target. The assay can be described thus: inhibitors of mouse TRPC4 channel, confirmation, cell-based, second round, Fluo4, HEK293 TRPC4beta/mu-opioid, 1 µM (AID 2637;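 active = calcium signal ratio cut to more than 3 SD under the fully stimulated control mean yet still positive, in both repeats and the primary screen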). The note with it: Fluo4 calcium flux, DAMGO, at 1 µM; hits give high values.
The target is the same in assay [7]. The assay can be described thus: mouse TRPC4 channel activators, dose response, cell-based, HEK293 TRPC4/mu-opioid, Fluo-4 calcium (AID 434937;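 active = primary screen activator hit with a dose response curve and TRPC4 channel activation at any tested dose; inactive = no activation, no dose response, or not a primary hit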).
For assay [8] the target is unchanged. The assay can be described thus: TRPC4 positive allosteric modulators, dose response, cell-based, HEK293 TRPC4/mu-opioid, Fluo-4 calcium, EC20 DAMGO (AID 434941;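 active = earlier screen potentiator hit that boosts the TRPC4 ion channel at some dose, with a dose response; inactive = no potentiation, no dose response, or not a prior hit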;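 note: calcium entry triggered by an EC20 dose of DAMGO at the co-expressed mu-opioid receptor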).
Assay [9] shares this target. The assay can be described thus: mouse TRPC4 channel inhibitors, dose response, cell-based, HEK293 TRPC4/mu-opioid, Fluo-4 calcium (AID 434942;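 active = primary screen inhibitor hit that blocks the TRPC4 channel at some tested dose, yielding a dose curve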).
In assay [10] the target is Short transient receptor potential channel 6 (Mus musculus) (UniProt Q61143). The assay can be described thus: inhibition of mouse TRPC6 channel, confirmation, selectivity assay for TRPC4 inhibitor project, cell-based, HEK293, membrane potential dye, duplicate (AID 434948;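 active = active in primary screen and both duplicates, each dropping signal beyond three positive-control SD with fluorescence still positive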). The note with it: HEK293 TRPC6, membrane potential dye fluorescence, at 10 µM, stimulated with maximal-effect acetylcholine; hits give high values.

Assay [11] has the same target. The assay can be described thus: activation of mouse TRPC6 channel, confirmation, selectivity assay for TRPC4 activator project, cell-based, HEK293, membrane potential dye, duplicate (AID 434950;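 active = membrane potential signal rise above negative control mean plus 3 SD in both duplicates, also active in the earlier TRPC4 screen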). The note with it: HEK293 TRPC6, membrane potential fluorescence, at 10 µM; hits give high values.
Assay [12] has the same target. The assay can be described thus: TRPC6 potentiation by TRPC4 potentiator hits, confirmation, selectivity assay for TRPC4 potentiator project, HEK293 cells, membrane potential dye, duplicate (AID 434952;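 active = compound raising the membrane signal above positive-control mean plus 3 SD in both repeats, and a primary screen hit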). The note with it: HEK293 TRPC6, membrane potential dye fluorescence, at 10 µM, maximal acetylcholine added after compound; hits give high values.
In assay [13] the target is Short transient receptor potential channel 4 (Mus musculus) (UniProt Q9QUQ5). The assay can be described thus: calcium flux activators in TRPC4/5HT1a cells, counter-screen for TRPC4 activator project, cell-based, second counter screen, HEK293 TRPC4/5HT1a, Fluo-4 (AID 434977;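 active = calcium signal rise above buffer-control mean plus 5 SD in both duplicates, and also a hit in the primary screen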). The note with it: Fluo-4 calcium flux, at 10 µM; hits give high values.
The nature of assay [14]: calcium flux inhibitors in TRPC4/5HT1a cells, confirmation, counter-screen for TRPC4 inhibitor project, cell-based, second counter screen, HEK293 TRPC4/5HT1a, Fluo-4 (AID 434978;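 active = primary screen active whose calcium signal fell more than 3 SD beyond the full-serotonin control mean in both duplicate plates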;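 for outcome: serotonin given first at submaximal then at maximal dose after compound preincubation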). The note with it: Fluo-4 calcium flux, at 10 µM, serotonin added to trigger calcium flux; hits give high values.
The subject of assay [15] is TRPC4 (mouse), co-expressed with 5HT1a in HEK293. The assay can be described thus: calcium flux potentiators in TRPC4/5HT1a cells, confirmation, counter-screen for TRPC4 potentiator project, cell-based, second counter screen, HEK293 TRPC4/5HT1a, Fluo-4 (AID 434979;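 active = signal rise over 3 SD above mean of control wells given weak agonist, in both repeats and first screen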). The note with it: Fluo-4 calcium flux, at 10 µM, serotonin added at its EC20 dose; hits give high values.
Assay [16] in a line: calcium flux activation in mu-opioid HEK293 cells, confirmation, counter-screen for TRPC4 activator project, cell-based, HEK293 mu-opioid receptor line (AID 449723;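 active = hit in primary screen, with calcium signal over 5 SD above buffer well mean in both duplicates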;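 note: counter screen cells carry the mu-opioid receptor alone and lack TRPC4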). The note with it: Fluo-4 calcium fluorescence, at 10 µM; hits give high values.
The nature of assay [17]: calcium flux enhancement in mu-opioid HEK293 cells, confirmation, counter-screen for TRPC4 allosteric potentiator project, cell-based, HEK293 mu-opioid receptor line (AID 449724;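 active = calcium signal rise more than 3 SD above the low-dose agonist control mean, in both duplicate plates and the primary screen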;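 note: HEK293 cells carrying mu-opioid receptor only with no TRPC4 channel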). The note with it: Fluo-4 calcium flux, at 10 µM, compound added before EC20 DAMGO stimulus; hits give high values.

What is called inhibition is the relative decrease from the control value, in per cent.

For some of these results: Measured potencies and affinities stand elsewhere. Activity calls are given as the source filed them.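 Rule for the calls, unless noted: active = fluorescence ratio normalized to control raised more than 50% in primary screen plus both repeat runs; inactive = the rest.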

Short transient receptor potential channel 6 (Mus musculus), sequence (Q61143 whole entry, looked up): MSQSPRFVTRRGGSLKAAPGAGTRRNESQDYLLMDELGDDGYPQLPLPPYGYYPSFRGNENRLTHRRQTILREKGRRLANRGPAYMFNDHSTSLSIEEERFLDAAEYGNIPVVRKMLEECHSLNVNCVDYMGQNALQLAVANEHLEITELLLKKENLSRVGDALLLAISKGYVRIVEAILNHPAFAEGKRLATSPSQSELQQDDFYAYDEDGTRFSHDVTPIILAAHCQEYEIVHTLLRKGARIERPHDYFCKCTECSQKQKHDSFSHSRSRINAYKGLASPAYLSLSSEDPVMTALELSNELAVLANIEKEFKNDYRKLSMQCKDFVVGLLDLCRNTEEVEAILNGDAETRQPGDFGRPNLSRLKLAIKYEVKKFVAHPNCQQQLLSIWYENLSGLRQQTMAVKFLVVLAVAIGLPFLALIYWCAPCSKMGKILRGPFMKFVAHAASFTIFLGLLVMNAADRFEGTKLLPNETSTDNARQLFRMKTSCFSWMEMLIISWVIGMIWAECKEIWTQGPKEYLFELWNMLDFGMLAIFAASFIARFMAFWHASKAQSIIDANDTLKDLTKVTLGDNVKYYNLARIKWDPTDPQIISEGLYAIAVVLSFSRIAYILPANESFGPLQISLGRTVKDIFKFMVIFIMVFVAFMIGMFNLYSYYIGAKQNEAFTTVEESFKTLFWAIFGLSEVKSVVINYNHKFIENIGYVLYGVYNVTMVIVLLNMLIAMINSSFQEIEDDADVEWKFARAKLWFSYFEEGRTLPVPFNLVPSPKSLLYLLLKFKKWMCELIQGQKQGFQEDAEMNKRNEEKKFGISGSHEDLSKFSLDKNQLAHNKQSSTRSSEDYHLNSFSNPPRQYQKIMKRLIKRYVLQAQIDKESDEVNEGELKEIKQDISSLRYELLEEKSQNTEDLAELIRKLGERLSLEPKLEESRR
Short transient receptor potential channel 4 (Mus musculus), sequence (Q9QUQ5 whole entry, looked up): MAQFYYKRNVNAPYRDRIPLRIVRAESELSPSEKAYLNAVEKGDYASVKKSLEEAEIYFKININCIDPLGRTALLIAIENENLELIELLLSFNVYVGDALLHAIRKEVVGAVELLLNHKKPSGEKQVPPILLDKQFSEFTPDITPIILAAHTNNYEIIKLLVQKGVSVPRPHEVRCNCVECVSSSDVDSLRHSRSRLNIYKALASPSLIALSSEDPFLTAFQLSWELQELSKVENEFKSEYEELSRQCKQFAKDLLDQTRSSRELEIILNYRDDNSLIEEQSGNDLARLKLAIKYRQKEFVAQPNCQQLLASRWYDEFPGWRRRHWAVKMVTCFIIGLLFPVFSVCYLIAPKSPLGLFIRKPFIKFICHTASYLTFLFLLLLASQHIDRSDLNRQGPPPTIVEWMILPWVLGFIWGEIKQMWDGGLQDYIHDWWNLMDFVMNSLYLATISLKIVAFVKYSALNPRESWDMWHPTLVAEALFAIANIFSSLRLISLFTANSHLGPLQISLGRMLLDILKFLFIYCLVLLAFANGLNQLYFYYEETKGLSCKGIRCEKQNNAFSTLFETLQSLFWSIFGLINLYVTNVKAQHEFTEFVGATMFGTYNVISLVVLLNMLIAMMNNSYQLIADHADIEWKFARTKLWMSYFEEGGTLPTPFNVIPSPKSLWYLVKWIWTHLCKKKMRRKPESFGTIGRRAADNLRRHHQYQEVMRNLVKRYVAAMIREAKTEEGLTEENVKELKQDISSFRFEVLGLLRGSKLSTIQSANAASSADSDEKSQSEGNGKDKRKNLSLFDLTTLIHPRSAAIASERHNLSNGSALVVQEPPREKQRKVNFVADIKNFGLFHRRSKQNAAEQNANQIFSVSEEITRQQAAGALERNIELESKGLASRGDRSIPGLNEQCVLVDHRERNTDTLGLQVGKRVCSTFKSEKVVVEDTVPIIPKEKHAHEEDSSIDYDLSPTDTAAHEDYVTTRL

Take `CCCN1CCC(NC(=O)Cc2cccc(C)c2)CC1`: the result in assay [1], in assay [2], in assay [3], in [4], in assay [5] and in assay [6] was inactive. The outcome in [7], in [8], in [9], in assay [10], in assay [11] and in assay [12] was inactive. Moreover, the outcome in assay [13], in [14], in assay [15], in assay [16] and in [17] was inactive.

As to `CC(C)(C)c1ccc(-c2nnc3sc(-c4ccccn4)nn23)cc1`, the outcome in [1], in assay [2], in assay [3], in assay [5], in assay [6] and in assay [7] was inactive. In addition, the outcome in assay [8], in [9], in assay [10], in assay [11], in assay [12] and in [13] was inactive. The result in assay [14], in assay [15], in assay [16] and in assay [17] was inactive. In addition, the potentiation in [4] is 68% (active).

Turning to `Fc1ccc2c(c1)C(c1ccncc1)=NNC(c1ccc(Cl)cc1)=N2`, the result in assay [1], in [2], in [3], in assay [4], in [5] and in assay [6] was inactive. Further, the outcome in assay [7], in [8], in [9], in assay [10], in assay [11] and in assay [12] was inactive. The outcome in assay [13], in [14], in [15], in [16] and in assay [17] was inactive.

For the compound `O=C(CC1C(=O)NCCN1C(=O)Nc1ccccc1)Nc1cc(Cl)cc(Cl)c1` (stereo not drawn), the outcome in assay [1], in assay [2], in [3], in assay [5], in [6] and in assay [7] was inactive. Further, the outcome in [8], in assay [9], in assay [10], in [11], in assay [12] and in assay [13] was inactive. The outcome in assay [14], in assay [16] and in assay [17] was inactive. Besides, the values for the potentiation in assay [4] and in assay [15] were 15% (active) and 21.1% (active), respectively.

As to `CN(Cc1ccccc1)C(=O)c1oc(=O)c2ccccc2c1-c1ccccc1`, the outcome in assay [1], in assay [2], in assay [3], in [4], in assay [5] and in [6] was inactive. Besides, the result in assay [7], in assay [8], in assay [9], in [10], in assay [11] and in assay [12] was inactive. In addition, the outcome in assay [13], in assay [14], in assay [16] and in assay [17] was inactive. Besides, the potentiation in assay [15] was 9.58% (active).

For `COc1ccc(CNCC(O)(c2ccccc2)c2ccccc2)cc1OC`, the result in [1], in assay [2], in assay [3], in [4], in assay [5] and in [6] was inactive. Also, the result in assay [7], in assay [8], in assay [9], in [10], in assay [11] and in [12] was inactive. Further, the outcome in [13], in [14], in assay [15], in assay [16] and in [17] was inactive.

Consider `CC(C)Oc1ccccc1C1CC(=O)Nc2cc3c(cc21)OCCO3` (stereo not drawn), for which the result in assay [1], in assay [2], in assay [3], in [5], in assay [6] and in assay [7] was inactive. Besides, the outcome in assay [8], in assay [9], in assay [10], in assay [11], in assay [12] and in [13] was inactive. In addition, the result in assay [14], in assay [16] and in assay [17] was inactive. Besides, the values for the potentiation in assay [4] and in assay [15] were 44% (active) and 96.2% (active), respectively.

Turning to `COc1ccc(OC)c(Nc2c3c(nc4ccccc24)CCC3)c1`, the outcome in [1], in [2], in assay [3], in [4], in assay [6] and in [7] was inactive. In addition, the outcome in assay [8], in [9], in assay [10], in assay [11], in assay [12] and in assay [13] was inactive. Moreover, the result in [15], in assay [16] and in assay [17] was inactive. Further, the inhibition in [5] was 67% (active); in assay [14], 30.5% (active).

Take `CCN(CC)CCOC(=O)c1cccc(Br)c1`: the result in [1], in [2], in assay [5], in assay [6], in [7] and in assay [8] was inactive. Moreover, the result in assay [9], in assay [10], in assay [11], in assay [12], in [13] and in assay [14] was inactive. In addition, the outcome in [16] and in assay [17] was inactive. Further, the potentiation was 14% (active) in assay [3], 12% (active) in [4] and 8.39% (active) in [15].

As for `CCCN1CCN(C(=S)NCc2ccc(Cl)cc2)CC1`, the result in assay [1], in assay [2], in assay [3], in [5], in assay [6] and in [7] was inactive. Also, the outcome in [8], in assay [9], in assay [10], in assay [11], in [12] and in assay [13] was inactive. Besides, the result in assay [14], in assay [16] and in assay [17] was inactive. Also, the figures for the potentiation in assay [4] and in assay [15] were 8% (active) and 19.3% (active), respectively.

As for `O=C(CCN1CCN(Cc2ccccc2)CC1)Nc1cccc(Br)c1`, the result in assay [1], in [2], in assay [4], in assay [5], in [6] and in assay [7] was inactive. Moreover, the result in assay [8], in assay [9], in assay [10], in assay [11], in assay [12] and in assay [13] was inactive. Also, the outcome in assay [14], in assay [15], in assay [16] and in assay [17] was inactive. Further, the potentiation in assay [3] was 21% (active).

As to `CN1CCN(NC(=O)Nc2cc(Cl)cc(Cl)c2)CC1`, the result in assay [1], in assay [2], in assay [3], in assay [5], in assay [6] and in assay [7] was inactive. The result in assay [8], in [9], in assay [10], in assay [11], in assay [12] and in assay [13] was inactive. Further, the outcome in [14], in assay [15], in [16] and in assay [17] was inactive. Besides, the potentiation in assay [4] is 29% (active).

Turning to `Cc1cc(=O)oc2cc(NC(=S)NCc3ccccn3)ccc12`, the result in [1], in [2], in [3], in [4], in [5] and in [6] was inactive. Moreover, the outcome in assay [7], in assay [8], in assay [9], in assay [10], in [11] and in assay [12] was inactive. Further, the result in assay [13], in assay [14], in assay [15], in assay [16] and in assay [17] was inactive.

Regarding `O=C(Cn1nc(-c2ccccc2)ccc1=O)NCCN1CCN(Cc2ccccc2)CC1`, the outcome in assay [1], in [2], in assay [3], in assay [4], in [5] and in assay [6] was inactive. The outcome in assay [7], in [8], in assay [9], in assay [10], in [11] and in assay [12] was inactive. Besides, the outcome in assay [13], in [14], in [16] and in assay [17] was inactive. The potentiation in assay [15] was 13% (active).
